Holding throughout (test): NCI-60 one-dose screen, 48 h (100 = growth as untreated, 0 = no growth, -100 = all killed)
What all share (details): 10 µM

Experiment [1] concerns K-562 leukemia.
For experiment [2], the system named is MALME-3M melanoma.
Experiment [3] concerns MDA-MB-231 breast.
Experiment [4] has as its system SF-268 CNS.
Experiment [5] has as its system SF-295 CNS.
For experiment [6], the system named is SF-539 CNS.
The test system of experiment [7] is UACC-257 melanoma.
In experiment [8] the test system is M14 melanoma.
Experiment [9] has as its system HCT-15 colon.
Experiment [10] concerns HT29 colon.
The test system of experiment [11] is SNB-75 CNS.
Experiment [12] concerns SNB-19 CNS.
The test system of experiment [13] is U251 CNS.
Experiment [14] deals with PC-3 prostate.
Experiment [15] has as its system SK-MEL-5 melanoma.
Experiment [16] relates to UACC-62 melanoma.
The subject of experiment [17] is LOX IMVI melanoma.
In experiment [18] the test system is SK-MEL-28 melanoma.
In experiment [19] the test system is SK-MEL-2 melanoma.

The panel holds about 83,000 compounds, 20% with a hit somewhere; the sample as a whole holds those more often.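 Treatment: one concentration, 48 hours, 96-well format. Scoring: percent growth, with anything below 10 considered active.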 A number with no mark means an inactive call. The source made the active and inactive calls.

`COc1ccc(NC(=O)Cc2nc3nc4sc(C)c(C)c4c(=O)n3[nH]2)cc1`: the growth in [1] was 109%; in experiment [2], 89.2%; in experiment [3], 108%; in [4] it was 109%; in experiment [5] it was 91.3%; in [6], 103%. In addition, the growth was 101% in experiment [7]; 103% in [8]; 99.7% in [9]; 94.1% in experiment [10]; 101% in [11]; 105% in experiment [12]. Further, the growth in experiment [13] is 91.2%; in experiment [14] it was 95.9%; in [15], 86.7%; in [16] it was 107%; in experiment [17], 89.7%; in experiment [18], 115%. In addition, the growth in experiment [19] was 103%.

As for `CCN(CCCCCCN1CC(=O)N(CCCCCCN(CC)Cc2ccccc2OC)CC1=O)Cc1ccccc1OC`, the growth is 4.44% (active) in experiment [1]; 109% in experiment [2]; 93.4% in experiment [3]; 90.6% in [4]; 72.2% in experiment [5]; 92.8% in experiment [6]. The growth is 108% in [7]; 82.5% in experiment [8]; 83.5% in [9]; 20% in [10]; 76.6% in experiment [11]; 94.8% in [12]. Moreover, the growth was 88.8% in [13]; 77.1% in [14]; 90.9% in experiment [15]; 104% in experiment [16]; 85.8% in [17]; 63.4% in experiment [19].

On to `CC1(O)CCC2CC3OC3(C)CCC3OC3(C)CCC1C2(C)C` (centres undefined), for which the growth in experiment [1] was 113%; in experiment [2] it was 110%; in experiment [3] it was 102%; in experiment [4], 107%; in experiment [5] it was 89.6%; in experiment [6], 119%. Also, the growth was 103% in experiment [8]; 105% in [9]; 109% in experiment [10]; 117% in experiment [11]; 89.8% in experiment [12]; 96% in [13]. The growth is 170% in [14]; 90.3% in experiment [15]; 99.3% in [16]; 102% in [17]; 121% in experiment [18]; 107% in experiment [19].

For `COc1cc2c(cc1OCCCN1CCN(c3ncnc4ccccc34)CC1)N=CC1CCCN1C2=O` (centres undefined), the growth in [1] was -24.8% (active); in [2], -71.7% (active); in experiment [3], -34.4% (active); in experiment [4], 10.3%; in [5], -20.9% (active); in [6], -82.7% (active). In addition, the growth is -46.8% (active) in [8]; 1.25% (active) in [9]; 12.3% in experiment [10]; -29.8% (active) in experiment [11]; 12% in [12]; 1.3% (active) in experiment [13]. The growth is -53% (active) in experiment [14]; -95.7% (active) in [15]; -91.8% (active) in [16]; -39.4% (active) in experiment [17]; -9.59% (active) in experiment [18]; 6.33% (active) in [19].

As to `COc1ccccc1CNCCN1C(=O)c2ccc3c4c(ccc(c24)C1=O)C(=O)N(CCNCc1ccccc1OC)C3=O`, the growth in [1] is -43.8% (active); in experiment [2], -92% (active); in [3], -18.4% (active); in [4], -79.5% (active); in experiment [5], -56.7% (active); in experiment [6], -97.3% (active). Besides, the growth in [7] was -96.4% (active); in [8] it was -94% (active); in [9], -77.1% (active); in experiment [10] it was -36.1% (active); in experiment [11] it was -96.1% (active); in experiment [12] it was -91.4% (active). The growth was -81.4% (active) in [13]; -75.4% (active) in experiment [14]; -100% (active) in experiment [15]; -93.3% (active) in experiment [16]; -82.3% (active) in experiment [17]; -74.6% (active) in experiment [19].

For the compound `CN1CCC2(CC1)NC(=O)c1c(c3ccc(Cl)c(Cl)c3n1C)C2C#N` (centres undefined), the growth in [1] was 80.1%; in experiment [2], 98.3%; in [3], 55%; in [4], 67.4%; in [5] it was 94.9%; in [6], 76%. Moreover, the growth was 65.2% in experiment [7]; 23.8% in experiment [8]; 82.6% in experiment [9]; 44.8% in experiment [10]; 34.3% in experiment [11]; 77.8% in experiment [12]. Further, the growth was 90.6% in experiment [13]; 67.1% in experiment [14]; 37.8% in [15]; -69.4% (active) in [16]; 76.6% in experiment [17]; 70.4% in experiment [18]. Besides, the growth in experiment [19] was 99.6%.

As for `O=C1NC(=O)c2ncccc21`, the growth in [1] is 107%; in [2], 114%; in experiment [3], 116%; in experiment [4], 103%; in [5] it was 89.7%; in experiment [6], 101%. Further, the growth in [7] was 102%; in experiment [8] it was 99.9%; in experiment [9], 101%; in [10], 108%; in experiment [11] it was 98%; in experiment [12], 107%. For the same compound, the growth in [14] was 107%; in experiment [15], 95.1%; in [16], 112%; in [17] it was 101%; in [18] it was 110%.

Consider `Cc1cc(O)c(C(C)(C)C)cc1Sc1cc(C(C)(C)C)c(O)cc1C`, for which the growth is 14.6% in experiment [1]; 73.7% in experiment [2]; -9.88% (active) in [3]; 49.4% in [4]; 53.4% in experiment [5]; 77.8% in experiment [6]. For the same compound, the growth in experiment [7] was 30.9%; in experiment [8], 0.358% (active); in [9] it was 44.3%; in [10] it was 97.1%; in experiment [11], 54.2%; in experiment [12] it was 81%. In addition, the growth is 60% in experiment [13]; 22.5% in experiment [14]; 33.7% in experiment [15]; 16.3% in [16]; 63.9% in experiment [17]; 72.6% in experiment [19].

Consider `O=C(CC(C(=O)c1ccccc1)N1CCOCC1)c1ccccc1` (centres undefined), for which the growth in experiment [1] is 40.5%; in experiment [2], 101%; in [3] it was 92.7%; in experiment [4], 97.6%; in experiment [5] it was 92.9%; in [6], 96.7%. Moreover, the growth in [7] was 93.8%; in experiment [8], 101%; in [9], 85%; in experiment [10] it was 92.4%; in experiment [11] it was 101%; in [12] it was 95.6%. In addition, the growth was 88% in experiment [13]; 99.4% in experiment [14]; 95.5% in experiment [15]; 87.7% in [16]; 88.4% in experiment [17]; 92.2% in experiment [18]. The growth in experiment [19] is 102%.

The values are drawn from PubChem BioAssay (NCI).
